MEP2-GFP yeast = yeast TOR pathway MEP2-GFP modulation; S. cerevisiae MEP2-GFP strain, flow cytometry GFP, 3 h; 100% = DMSO control level; GFP response vs DMSO, % at 10 µM; hit rate 0.51% among 330,000;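 active = GFP response versus DMSO above a set limit, roughly screen mean plus 3 SD, cut at about 180% in these data; inconclusive = fewer than 70 cells counted for a yeast strain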;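 also: median GFP fluorescence of the barcode-gated MEP2-GFP cells per well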
AGP1-GFP MLPCN = modulators of TOR pathway AGP1-GFP in S. cerevisiae. GFP response vs DMSO, % at 10 µM. AID 2066. S. cerevisiae AGP1-GFP multiplex flow cytometry, 3 h; GFP as percent of DMSO wells. hit rate 0.02% among 320,000;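 active = GFP response relative to DMSO above a set limit, near screen average plus 3 SD, cut at about 150% in these data; inconclusive = fewer than 70 cells counted for the yeast strain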;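 also: median GFP channel fluorescence of the gated AGP1 strain per well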
LAP4-GFP MLPCN = alters LAP4-GFP fluorescence in TOR pathway yeast screen; hit rate 0.34% among 320,000; S. cerevisiae LAP4-GFP multiplex, flow cytometry GFP, 3 h; median GFP as percent of DMSO wells; AID 2023; GFP response vs DMSO, % at 10 µM;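 active = GFP response vs DMSO above a set limit, about the screen mean plus 3 SD, cut at about 150% in these data; inconclusive = under 70 cell events counted for the yeast strain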
DSG3 Ab inh = inhibitors of pemphigus antibody binding to human desmoglein-3; hit rate 0.48% among 310,000; P32926; binding (percent of control), % at 10 µM; DSG3-coupled beads, scFv-anti-DSG3-GFP binding, flow cytometry; stronger effect = lower value;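 active = binding more than 3 SD below its plate's average and above zero; inconclusive = below that plate limit but binding exactly zero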
Target sequence (P32926 whole entry, looked up): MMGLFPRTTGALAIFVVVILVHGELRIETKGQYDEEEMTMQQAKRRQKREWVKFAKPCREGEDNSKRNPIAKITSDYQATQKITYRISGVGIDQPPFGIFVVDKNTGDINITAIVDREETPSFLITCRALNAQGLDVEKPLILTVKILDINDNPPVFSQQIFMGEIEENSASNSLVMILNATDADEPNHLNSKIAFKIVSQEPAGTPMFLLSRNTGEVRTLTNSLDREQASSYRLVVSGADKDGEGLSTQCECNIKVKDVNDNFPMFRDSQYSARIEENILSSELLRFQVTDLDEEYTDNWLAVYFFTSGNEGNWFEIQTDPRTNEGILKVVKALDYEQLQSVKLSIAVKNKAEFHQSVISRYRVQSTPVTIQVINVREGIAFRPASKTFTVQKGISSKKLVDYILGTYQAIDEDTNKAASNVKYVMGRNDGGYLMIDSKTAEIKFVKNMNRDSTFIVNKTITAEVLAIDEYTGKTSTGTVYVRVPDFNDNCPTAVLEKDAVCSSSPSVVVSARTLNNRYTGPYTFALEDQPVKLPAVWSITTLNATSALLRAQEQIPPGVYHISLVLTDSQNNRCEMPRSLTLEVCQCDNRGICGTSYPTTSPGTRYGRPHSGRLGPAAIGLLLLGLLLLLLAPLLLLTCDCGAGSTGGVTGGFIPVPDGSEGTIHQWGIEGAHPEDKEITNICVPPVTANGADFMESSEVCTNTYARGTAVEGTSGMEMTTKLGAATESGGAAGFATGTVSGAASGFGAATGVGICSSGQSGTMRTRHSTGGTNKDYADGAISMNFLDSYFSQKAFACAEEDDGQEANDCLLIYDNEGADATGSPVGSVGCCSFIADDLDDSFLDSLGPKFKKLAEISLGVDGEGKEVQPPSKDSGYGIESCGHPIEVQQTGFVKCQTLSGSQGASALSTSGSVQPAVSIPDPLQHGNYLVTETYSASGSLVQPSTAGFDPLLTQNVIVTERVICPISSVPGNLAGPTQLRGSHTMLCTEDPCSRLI
CIT2 TOR yeast = yeast TOR pathway CIT2-GFP modulation; S. cerevisiae CIT2-GFP strain, flow cytometry, 3 h; 100 means same as DMSO wells; GFP response vs DMSO, % at 10 µM; hit rate 0.065% among 320,000; AID 2029;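 active = GFP response relative to DMSO above a set limit, near the screen mean plus 3 SD, cut at about 150% in these data; inconclusive = Fewer than 70 cells measured for a yeast strain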;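 also: ratio of well median GFP fluorescence to mean of DMSO wells on the plate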
RPL19A-GFP yeast = modulators of TOR pathway RPL19A-GFP in S. cerevisiae; hit rate 0.3% among 330,000; percent response vs DMSO, % at 10 µM; S. cerevisiae RPL19A-GFP strain, flow cytometry, 3 h; stronger effect = lower value;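 active = percent response vs DMSO below 50%; inconclusive = fewer than 70 events counted for the yeast strain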;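 also: median channel GFP fluorescence of the barcoded RPL19A-GFP strain; lower means less RPL19A-GFP as with rapamycin TOR inhibition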
Numbers stand for hits; [ ] = another dose, or the depositor's remark. Rows were chosen to be rich in hits. Some 1.2% of all compounds tested hit in one or more screens of this group.

For CC(=O)c1ccc(N(CC(=O)NC2CCCCC2)C(=O)CNC(=O)c2ccco2)cc1 the results were MEP2-GFP yeast inactive, AGP1-GFP MLPCN inactive, LAP4-GFP MLPCN inactive, DSG3 Ab inh 36.7, CIT2 TOR yeast inactive and RPL19A-GFP yeast inactive.
`N#Cc1ccccc1COC(=O)CCCC1=NS(=O)(=O)c2ccccc2N1` gave MEP2-GFP yeast inactive, AGP1-GFP MLPCN inactive, LAP4-GFP MLPCN inactive, CIT2 TOR yeast inactive and RPL19A-GFP yeast inactive.
Screening CCCN(CCC)CC(C)(C)NS(=O)(=O)c1ccc(Cl)cc1 returned MEP2-GFP yeast inactive, AGP1-GFP MLPCN inactive, LAP4-GFP MLPCN inactive, DSG3 Ab inh inactive, CIT2 TOR yeast inactive and RPL19A-GFP yeast inactive.
`CC(C)(C)[C@@H]1COC(=O)[C@H](Cc2ccc(F)cc2)C/C=C\C[C@@H](CC(=O)NCCO)C(=O)N1` gave MEP2-GFP yeast inactive, AGP1-GFP MLPCN inactive, LAP4-GFP MLPCN inactive, DSG3 Ab inh inactive, CIT2 TOR yeast inactive and RPL19A-GFP yeast inactive.
For CCC(C)n1cnc2c(c1=O)c1nc3ccccc3nc1n2-c1ccc2c(c1)OCCO2 (configuration not stated) the results were MEP2-GFP yeast inactive, AGP1-GFP MLPCN inactive, LAP4-GFP MLPCN inactive, DSG3 Ab inh 42, CIT2 TOR yeast inactive and RPL19A-GFP yeast inactive.
`Cc1cccc(C(CC(=O)O)n2cccc2)c1` (configuration not stated) gave MEP2-GFP yeast 401[may fluoresce violet], AGP1-GFP MLPCN inconclusive, LAP4-GFP MLPCN inactive, CIT2 TOR yeast inconclusive and RPL19A-GFP yeast inactive.
For Cc1cccc(NC(=O)c2cc3c(s2)-c2c(C)cccc2OC3)n1 the results were MEP2-GFP yeast 222[may fluoresce violet], AGP1-GFP MLPCN inactive, LAP4-GFP MLPCN inactive, DSG3 Ab inh inactive, CIT2 TOR yeast inconclusive and RPL19A-GFP yeast inactive.
Screening CC(NC(=O)C1CCC(CNS(=O)(=O)c2ccccc2)CC1)c1ccccc1 (configuration not stated) returned MEP2-GFP yeast 311.3, AGP1-GFP MLPCN inactive, LAP4-GFP MLPCN inactive, DSG3 Ab inh inactive, CIT2 TOR yeast inactive and RPL19A-GFP yeast inactive.
`CC(C)C(C)N(Cc1ccc(C(=O)O)cc1)C(=O)c1ccc2ccccc2n1` (configuration not stated) gave MEP2-GFP yeast inactive, AGP1-GFP MLPCN inactive, LAP4-GFP MLPCN inactive, DSG3 Ab inh inactive, CIT2 TOR yeast inactive and RPL19A-GFP yeast inactive.
`CC1CN(c2nc(-c3ccc(Br)cc3)nnc2-c2ccccc2)CC(C)N1` (configuration not stated) gave MEP2-GFP yeast 496[may fluoresce violet], LAP4-GFP MLPCN inactive, DSG3 Ab inh inactive, CIT2 TOR yeast inconclusive and RPL19A-GFP yeast 29[may fluoresce violet].
COCCCNC(=S)Nc1cccc(SC)c1 was read as MEP2-GFP yeast 243[may fluoresce violet], AGP1-GFP MLPCN inconclusive, LAP4-GFP MLPCN inactive, DSG3 Ab inh inactive, CIT2 TOR yeast inconclusive and RPL19A-GFP yeast 41[may fluoresce violet].
`O=C(Nc1c(F)cccc1F)c1ccc(-n2cncn2)nc1` gave MEP2-GFP yeast 233[may fluoresce violet], AGP1-GFP MLPCN inactive, LAP4-GFP MLPCN inactive, DSG3 Ab inh inactive, CIT2 TOR yeast inconclusive and RPL19A-GFP yeast inactive.
`O=c1[nH]c(C2CCCN(S(=O)(=O)c3ccccc3Cl)C2)nc2c1nnn2Cc1ccc2c(c1)OCCO2` (configuration not stated) gave MEP2-GFP yeast inactive, AGP1-GFP MLPCN inactive, LAP4-GFP MLPCN inactive, DSG3 Ab inh 77, CIT2 TOR yeast inactive and RPL19A-GFP yeast inactive.
CN1OC[C@@H]2CN(Cc3ccccc3)[C@H](c3cccc(Oc4ccccc4)c3)C[C@@H]21 was read as DSG3 Ab inh inactive.
COc1ccc(NS(=O)(=O)c2ccc(C(=O)N(C)Cc3ccc(C)o3)cc2)cc1 was read as MEP2-GFP yeast inactive, AGP1-GFP MLPCN inactive, LAP4-GFP MLPCN inactive, DSG3 Ab inh inactive, CIT2 TOR yeast inactive and RPL19A-GFP yeast inactive.
CC(=O)c1sc2nc(C)c3c(c2c1N)CCCC3 was read as MEP2-GFP yeast inactive, AGP1-GFP MLPCN inactive, LAP4-GFP MLPCN 167, DSG3 Ab inh inactive, CIT2 TOR yeast inactive and RPL19A-GFP yeast inactive.
Screening Cc1nn(C)cc1C(C(=O)NC1CCCCC1)N(C(=O)Cc1cccs1)c1ccc(C(C)C)cc1 (configuration not stated) returned MEP2-GFP yeast inactive, AGP1-GFP MLPCN inactive, LAP4-GFP MLPCN inactive, DSG3 Ab inh inactive, CIT2 TOR yeast inactive and RPL19A-GFP yeast inactive.
CCOc1ccccc1NC1=C(Cl)C(=O)N(c2ccc(OC)cc2)C1=O was read as MEP2-GFP yeast inactive, AGP1-GFP MLPCN inactive, LAP4-GFP MLPCN inactive, DSG3 Ab inh inactive, CIT2 TOR yeast inactive and RPL19A-GFP yeast inactive.
For CCOCCCn1c(=NC(=O)c2cccnc2)c(C(=O)OCC)cc2c(=O)n3ccccc3nc21 the results were MEP2-GFP yeast 196.5[may fluoresce violet], AGP1-GFP MLPCN inactive, LAP4-GFP MLPCN inactive, DSG3 Ab inh inactive, CIT2 TOR yeast inconclusive and RPL19A-GFP yeast 42.7[may fluoresce violet].
`COCC(=O)Nc1cc([N+](=O)[O-])ccc1C` gave MEP2-GFP yeast 216.5, AGP1-GFP MLPCN inactive, LAP4-GFP MLPCN inactive, DSG3 Ab inh inactive and CIT2 TOR yeast inactive.
COc1ccc2c(C(F)(F)F)cc(=O)oc2c1C was read as MEP2-GFP yeast inactive, AGP1-GFP MLPCN inactive, LAP4-GFP MLPCN inactive, DSG3 Ab inh inactive, CIT2 TOR yeast inactive and RPL19A-GFP yeast inactive.
For CN(C)/C=C1\C(=O)ON=C1c1ccccc1 the results were MEP2-GFP yeast inactive, AGP1-GFP MLPCN inactive, LAP4-GFP MLPCN inactive, DSG3 Ab inh inactive, CIT2 TOR yeast inactive and RPL19A-GFP yeast inactive.
For CN1CCN(C(=O)/C(=C/c2ccccc2Cl)NC(=O)c2ccccc2)CC1 the results were MEP2-GFP yeast 475[may fluoresce violet], AGP1-GFP MLPCN inactive, LAP4-GFP MLPCN inactive, DSG3 Ab inh inactive, CIT2 TOR yeast inconclusive and RPL19A-GFP yeast inactive.
O=S(=O)(NCc1ccccc1)c1ccc(S(=O)(=O)N(Cc2ccccn2)Cc2ccco2)cc1 was read as MEP2-GFP yeast inactive, AGP1-GFP MLPCN inactive, LAP4-GFP MLPCN inactive, DSG3 Ab inh 76, CIT2 TOR yeast inactive and RPL19A-GFP yeast inactive.
S=C(NCCCN1CCN(CCCNC(=S)NC2CCCCC2)CC1)NC1CCCCC1 was read as DSG3 Ab inh inactive.
`O=C(CCCCCCCC(=O)N1CCCCCC1)N1CCCCCC1` gave DSG3 Ab inh inactive.
For CCOC(=O)C1=C(Cc2ccc(OC)cc2)C(=O)c2ccccc2C1=O the results were DSG3 Ab inh inactive.

Screening data (PubChem BioAssay)
